# In PMC7862700, “An all-to-all approach to the identification of sequence-specific readers for epigenetic DNA modifications on cytosine”:
# How the values were obtained:
# Test in all cases: DAPPL (digital affinity profiling via proximity ligation, sequencing); 10 mM Tris-HCl pH 7.5, 50 mM NaCl, 1 mM DTT, 4% glycerol, room temperature, 30 min; GST-TFs on glutathione beads, 16-mer random dsDNA library, 0.1% formaldehyde crosslink after washing; high values mean tight binding
# [1] = biological target: T1, FLI1 (Homo sapiens, UniProt Q01543 1-452); conditions: protein: recombinant; tags: N-terminal GST; dsDNA, one strand shown
# T1 sequence: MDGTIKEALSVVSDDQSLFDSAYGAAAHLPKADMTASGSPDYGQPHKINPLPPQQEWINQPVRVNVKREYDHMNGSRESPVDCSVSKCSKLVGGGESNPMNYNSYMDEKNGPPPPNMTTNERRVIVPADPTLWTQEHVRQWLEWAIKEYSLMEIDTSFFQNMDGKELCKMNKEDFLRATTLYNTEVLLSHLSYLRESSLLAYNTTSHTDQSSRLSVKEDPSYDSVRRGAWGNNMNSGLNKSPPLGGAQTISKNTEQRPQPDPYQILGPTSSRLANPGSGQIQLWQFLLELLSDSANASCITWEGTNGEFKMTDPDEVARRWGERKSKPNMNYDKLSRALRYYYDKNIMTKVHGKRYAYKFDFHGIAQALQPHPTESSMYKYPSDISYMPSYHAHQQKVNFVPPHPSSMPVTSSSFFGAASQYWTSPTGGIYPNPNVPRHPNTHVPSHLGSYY
# Outline: (§1)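 A tag-only sample was pooled with DNA-barcoded human transcription factors that had been expressed in yeast as GST fusions and captured on glutathione beads. The pools were incubated for 30 min at room temperature with 200 nmole of a random double-stranded 16-mer DNA library in Tris/NaCl/DTT/glycerol buffer, then washed, crosslinked with 0.1% formaldehyde, proximity-ligated (BsaI/T4 ligase, 1 h, 37 °C), PCR-amplified and sequenced on an Illumina NextSeq500. Binding signal is each hexamer's read frequency for a factor divided by its frequency for the tag-only sample.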
# [2] = biological target: T2, ELK1 (Homo sapiens, UniProt P19419 1-428); conditions: protein: recombinant; tags: N-terminal GST; dsDNA, one strand shown
# T2 sequence: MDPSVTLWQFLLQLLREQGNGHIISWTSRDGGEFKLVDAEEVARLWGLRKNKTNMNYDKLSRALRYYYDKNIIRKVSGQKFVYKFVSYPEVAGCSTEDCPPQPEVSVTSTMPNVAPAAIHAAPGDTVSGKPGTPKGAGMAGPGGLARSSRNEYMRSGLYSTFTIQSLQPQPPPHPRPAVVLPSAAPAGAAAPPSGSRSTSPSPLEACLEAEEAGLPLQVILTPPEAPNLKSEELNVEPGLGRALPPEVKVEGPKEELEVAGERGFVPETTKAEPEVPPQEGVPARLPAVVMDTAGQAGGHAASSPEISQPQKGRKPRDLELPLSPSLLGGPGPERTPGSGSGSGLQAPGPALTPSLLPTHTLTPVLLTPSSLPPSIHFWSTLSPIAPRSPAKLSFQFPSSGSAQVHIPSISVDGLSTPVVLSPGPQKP
# Outline: as §1
# [3] = biological target: T3, GABPA (Homo sapiens, UniProt Q06546 1-454); conditions: protein: recombinant; tags: N-terminal GST; dsDNA, one strand shown
# T3 sequence: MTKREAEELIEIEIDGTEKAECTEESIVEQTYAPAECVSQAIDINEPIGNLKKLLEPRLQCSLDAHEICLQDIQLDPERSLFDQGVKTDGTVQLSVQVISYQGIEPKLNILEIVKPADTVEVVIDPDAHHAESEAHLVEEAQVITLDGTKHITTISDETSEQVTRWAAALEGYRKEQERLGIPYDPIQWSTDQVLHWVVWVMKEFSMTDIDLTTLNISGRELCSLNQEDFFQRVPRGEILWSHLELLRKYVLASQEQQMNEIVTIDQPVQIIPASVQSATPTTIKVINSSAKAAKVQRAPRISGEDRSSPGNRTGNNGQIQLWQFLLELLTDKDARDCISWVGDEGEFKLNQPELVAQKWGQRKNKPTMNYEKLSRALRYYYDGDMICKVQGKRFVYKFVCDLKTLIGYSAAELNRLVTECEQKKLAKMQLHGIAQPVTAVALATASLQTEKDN
# Outline: as §1
# [4] = biological target: T4, ERG (Homo sapiens, UniProt P11308 1-479); conditions: protein: recombinant; tags: N-terminal GST; dsDNA, one strand shown
# T4 sequence: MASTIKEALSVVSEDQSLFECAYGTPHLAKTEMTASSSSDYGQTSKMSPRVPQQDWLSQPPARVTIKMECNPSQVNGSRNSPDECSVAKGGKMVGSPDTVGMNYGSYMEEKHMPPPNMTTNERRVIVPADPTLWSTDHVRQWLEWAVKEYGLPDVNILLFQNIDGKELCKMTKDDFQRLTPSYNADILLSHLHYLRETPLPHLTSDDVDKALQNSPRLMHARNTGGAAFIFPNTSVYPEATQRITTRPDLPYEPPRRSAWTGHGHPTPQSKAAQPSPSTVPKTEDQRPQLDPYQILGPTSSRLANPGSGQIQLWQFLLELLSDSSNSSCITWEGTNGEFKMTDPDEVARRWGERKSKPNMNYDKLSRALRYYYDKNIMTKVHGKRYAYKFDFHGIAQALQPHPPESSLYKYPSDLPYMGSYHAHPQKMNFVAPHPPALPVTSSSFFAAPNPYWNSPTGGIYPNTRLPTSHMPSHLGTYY
# Outline: as §1
# [5] = biological target: ELF1 (Homo sapiens, UniProt P32519 1-619); conditions: protein: recombinant; tags: N-terminal GST; dsDNA, one strand shown
# Chain of ELF1 (P32519 whole entry): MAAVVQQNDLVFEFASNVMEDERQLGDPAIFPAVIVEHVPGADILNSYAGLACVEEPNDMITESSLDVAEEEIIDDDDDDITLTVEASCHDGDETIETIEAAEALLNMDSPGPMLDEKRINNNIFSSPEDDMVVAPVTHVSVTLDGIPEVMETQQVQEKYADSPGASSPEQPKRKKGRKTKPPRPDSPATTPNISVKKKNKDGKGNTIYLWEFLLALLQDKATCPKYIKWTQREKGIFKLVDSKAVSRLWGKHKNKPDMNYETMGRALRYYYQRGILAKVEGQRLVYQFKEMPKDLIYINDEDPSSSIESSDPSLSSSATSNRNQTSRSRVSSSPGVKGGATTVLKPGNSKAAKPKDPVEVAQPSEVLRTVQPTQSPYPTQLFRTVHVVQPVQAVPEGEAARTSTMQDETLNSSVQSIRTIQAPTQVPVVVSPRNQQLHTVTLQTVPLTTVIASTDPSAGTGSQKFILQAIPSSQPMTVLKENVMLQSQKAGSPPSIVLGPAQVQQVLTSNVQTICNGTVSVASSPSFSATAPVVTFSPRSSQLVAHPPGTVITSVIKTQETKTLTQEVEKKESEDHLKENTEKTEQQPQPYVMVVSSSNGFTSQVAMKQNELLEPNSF
# Outline: as §1
# [6] = biological target: T5, EHF (Homo sapiens, UniProt Q9NZC4 1-300); conditions: protein: recombinant; tags: N-terminal GST; dsDNA, one strand shown
# T5 sequence: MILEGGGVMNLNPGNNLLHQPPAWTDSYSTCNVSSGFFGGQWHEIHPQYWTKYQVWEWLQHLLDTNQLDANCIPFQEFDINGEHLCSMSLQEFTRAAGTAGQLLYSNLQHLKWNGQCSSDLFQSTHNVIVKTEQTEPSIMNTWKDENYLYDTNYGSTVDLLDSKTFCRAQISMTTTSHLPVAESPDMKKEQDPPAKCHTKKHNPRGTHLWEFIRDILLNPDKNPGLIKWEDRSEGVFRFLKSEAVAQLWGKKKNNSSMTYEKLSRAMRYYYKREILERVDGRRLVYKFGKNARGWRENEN
# Outline: as §1
# [7] = biological target: SPI1 (Homo sapiens, UniProt P17947 1-270); conditions: protein: recombinant; tags: N-terminal GST; dsDNA, one strand shown
# Outline: as §1
# [8] = biological target: SPIB (Homo sapiens, UniProt Q01892 1-262); conditions: protein: recombinant; tags: N-terminal GST; dsDNA, one strand shown
# Chain of SPIB (Q01892 whole entry): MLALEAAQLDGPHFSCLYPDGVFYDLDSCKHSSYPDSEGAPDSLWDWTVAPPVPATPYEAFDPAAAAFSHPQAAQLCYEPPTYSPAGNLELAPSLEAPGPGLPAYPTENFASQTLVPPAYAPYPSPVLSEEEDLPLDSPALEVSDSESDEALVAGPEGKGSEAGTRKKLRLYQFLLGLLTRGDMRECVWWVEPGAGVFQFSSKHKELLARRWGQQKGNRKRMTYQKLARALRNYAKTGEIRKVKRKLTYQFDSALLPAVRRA
# Outline: as §1
# [9] = biological target: T6, ELK3 (Homo sapiens, UniProt P41970 1-407); conditions: protein: recombinant; tags: N-terminal GST; dsDNA, one strand shown
# T6 sequence: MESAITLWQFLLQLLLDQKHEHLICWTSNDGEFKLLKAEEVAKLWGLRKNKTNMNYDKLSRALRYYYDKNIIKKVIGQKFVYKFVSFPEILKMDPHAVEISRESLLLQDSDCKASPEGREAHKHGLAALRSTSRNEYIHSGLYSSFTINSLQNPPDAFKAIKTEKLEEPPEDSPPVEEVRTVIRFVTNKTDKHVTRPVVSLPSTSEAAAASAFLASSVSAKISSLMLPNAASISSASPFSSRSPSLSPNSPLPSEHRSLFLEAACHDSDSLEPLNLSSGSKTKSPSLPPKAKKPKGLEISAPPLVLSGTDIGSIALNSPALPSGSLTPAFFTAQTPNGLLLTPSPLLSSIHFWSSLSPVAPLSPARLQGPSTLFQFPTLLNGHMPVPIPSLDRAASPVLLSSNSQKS
# Outline: as §1
# [10] = biological target: T7, FEV (Homo sapiens, UniProt Q99581 1-238); conditions: protein: recombinant; tags: N-terminal GST; dsDNA, one strand shown
# T7 sequence: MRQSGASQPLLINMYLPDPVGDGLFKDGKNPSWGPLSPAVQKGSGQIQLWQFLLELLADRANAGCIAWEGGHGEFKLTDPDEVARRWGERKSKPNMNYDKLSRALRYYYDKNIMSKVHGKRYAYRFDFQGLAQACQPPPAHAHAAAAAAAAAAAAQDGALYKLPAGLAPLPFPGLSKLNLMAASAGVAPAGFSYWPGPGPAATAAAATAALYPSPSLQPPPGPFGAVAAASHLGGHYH
# Outline: as §1
# [11] = biological target: ETV5 (Homo sapiens, UniProt P41161 1-510); conditions: protein: recombinant; tags: N-terminal GST; dsDNA, one strand shown
# Chain of ETV5 (P41161 whole entry): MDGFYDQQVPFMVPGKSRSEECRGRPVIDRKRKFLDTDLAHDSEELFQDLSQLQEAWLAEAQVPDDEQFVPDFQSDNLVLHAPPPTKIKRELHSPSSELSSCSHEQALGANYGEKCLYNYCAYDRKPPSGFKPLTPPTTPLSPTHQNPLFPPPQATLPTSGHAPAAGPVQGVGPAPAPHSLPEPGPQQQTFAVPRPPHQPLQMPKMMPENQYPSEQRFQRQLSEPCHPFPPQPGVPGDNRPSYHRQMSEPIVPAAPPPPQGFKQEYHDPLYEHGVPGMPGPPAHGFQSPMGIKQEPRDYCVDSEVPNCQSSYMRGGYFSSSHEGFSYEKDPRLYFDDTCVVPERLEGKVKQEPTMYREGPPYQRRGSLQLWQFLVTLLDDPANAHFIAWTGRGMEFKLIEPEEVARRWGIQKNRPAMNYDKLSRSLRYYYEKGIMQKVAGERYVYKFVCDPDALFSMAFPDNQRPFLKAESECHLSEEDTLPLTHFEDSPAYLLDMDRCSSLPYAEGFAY
# Outline: as §1
# [12] = biological target: HSF1 (Homo sapiens, UniProt Q00613 1-529); conditions: protein: recombinant; tags: N-terminal GST; chain copies: 3; dsDNA, one strand shown
# Chain of HSF1 (Q00613 whole entry): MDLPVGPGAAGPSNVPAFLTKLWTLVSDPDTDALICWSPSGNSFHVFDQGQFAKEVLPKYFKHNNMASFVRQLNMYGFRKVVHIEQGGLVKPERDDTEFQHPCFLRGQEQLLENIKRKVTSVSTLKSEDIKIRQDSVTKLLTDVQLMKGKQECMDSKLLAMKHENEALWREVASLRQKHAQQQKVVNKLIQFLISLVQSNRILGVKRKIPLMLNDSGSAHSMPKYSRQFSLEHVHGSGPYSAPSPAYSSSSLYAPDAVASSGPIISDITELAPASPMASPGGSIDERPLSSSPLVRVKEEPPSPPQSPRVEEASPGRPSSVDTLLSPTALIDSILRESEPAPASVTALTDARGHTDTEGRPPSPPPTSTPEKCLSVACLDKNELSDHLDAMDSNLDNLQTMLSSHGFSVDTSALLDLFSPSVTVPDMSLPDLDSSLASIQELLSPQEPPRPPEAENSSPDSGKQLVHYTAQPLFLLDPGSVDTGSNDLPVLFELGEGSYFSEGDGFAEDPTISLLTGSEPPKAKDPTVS
# Outline: as §1
# [13] = biological target: T8, SPIC (Homo sapiens, UniProt Q8N5J4 1-248); conditions: protein: recombinant; tags: N-terminal GST; dsDNA, one strand shown
# T8 sequence: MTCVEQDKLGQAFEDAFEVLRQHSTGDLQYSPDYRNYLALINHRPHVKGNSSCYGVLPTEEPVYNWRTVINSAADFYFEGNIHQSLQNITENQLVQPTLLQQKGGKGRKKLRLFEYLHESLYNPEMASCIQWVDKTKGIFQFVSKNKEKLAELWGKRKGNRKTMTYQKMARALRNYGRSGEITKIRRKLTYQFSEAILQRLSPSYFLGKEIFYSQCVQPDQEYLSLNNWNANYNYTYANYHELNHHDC
# Outline: as §1
# [14] = biological target: ELF4 (Homo sapiens, UniProt Q99607 1-663); conditions: protein: recombinant; tags: N-terminal GST; dsDNA, one strand shown
# Chain of ELF4 (Q99607 whole entry): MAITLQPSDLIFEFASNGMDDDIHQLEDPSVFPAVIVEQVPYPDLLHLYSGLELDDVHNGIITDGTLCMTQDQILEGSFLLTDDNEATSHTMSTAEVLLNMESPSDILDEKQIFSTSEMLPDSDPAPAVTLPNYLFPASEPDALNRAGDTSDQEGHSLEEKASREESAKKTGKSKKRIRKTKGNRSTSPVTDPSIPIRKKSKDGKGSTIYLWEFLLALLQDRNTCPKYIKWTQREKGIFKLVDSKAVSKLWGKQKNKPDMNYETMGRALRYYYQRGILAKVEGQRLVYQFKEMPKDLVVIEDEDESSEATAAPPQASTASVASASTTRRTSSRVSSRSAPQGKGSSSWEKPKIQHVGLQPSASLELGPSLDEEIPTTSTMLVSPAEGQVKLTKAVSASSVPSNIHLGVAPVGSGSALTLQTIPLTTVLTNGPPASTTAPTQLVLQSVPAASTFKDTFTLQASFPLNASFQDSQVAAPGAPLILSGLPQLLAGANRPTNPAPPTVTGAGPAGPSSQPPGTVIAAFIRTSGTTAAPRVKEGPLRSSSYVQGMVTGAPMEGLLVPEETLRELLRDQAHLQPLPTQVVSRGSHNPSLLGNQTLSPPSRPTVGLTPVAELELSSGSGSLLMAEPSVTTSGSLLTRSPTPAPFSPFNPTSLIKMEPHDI
# Outline: as §1
# [15] = biological target: T9, ELK4 (Homo sapiens, UniProt P28324-2 1-405); conditions: protein: recombinant; tags: N-terminal GST; dsDNA, one strand shown
# T9 sequence: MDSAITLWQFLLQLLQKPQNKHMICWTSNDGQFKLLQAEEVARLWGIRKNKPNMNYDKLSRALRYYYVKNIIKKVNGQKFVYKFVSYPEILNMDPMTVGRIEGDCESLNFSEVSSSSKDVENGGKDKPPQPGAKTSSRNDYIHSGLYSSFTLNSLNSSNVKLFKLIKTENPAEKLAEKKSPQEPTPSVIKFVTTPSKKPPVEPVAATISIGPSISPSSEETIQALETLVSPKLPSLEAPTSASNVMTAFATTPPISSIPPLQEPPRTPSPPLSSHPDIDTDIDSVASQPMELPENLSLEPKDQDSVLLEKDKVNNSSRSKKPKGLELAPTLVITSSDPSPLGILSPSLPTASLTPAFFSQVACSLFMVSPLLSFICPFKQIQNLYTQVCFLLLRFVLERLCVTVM
# Outline: as §1
# [16] = biological target: T10, ETV2 (Homo sapiens, UniProt O00321 1-342); conditions: protein: recombinant; tags: N-terminal GST; dsDNA, one strand shown
# T10 sequence: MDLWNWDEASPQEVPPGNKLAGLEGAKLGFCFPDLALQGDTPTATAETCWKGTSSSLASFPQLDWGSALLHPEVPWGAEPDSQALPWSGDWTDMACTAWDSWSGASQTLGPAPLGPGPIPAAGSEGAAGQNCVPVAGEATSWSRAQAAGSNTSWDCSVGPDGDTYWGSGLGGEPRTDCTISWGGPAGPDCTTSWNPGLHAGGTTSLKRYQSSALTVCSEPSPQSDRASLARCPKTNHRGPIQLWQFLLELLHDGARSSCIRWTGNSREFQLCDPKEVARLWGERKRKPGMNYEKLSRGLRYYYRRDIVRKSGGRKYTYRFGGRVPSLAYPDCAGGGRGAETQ
# Outline: as §1
# [17] = biological target: T11, ELF3 (Homo sapiens, UniProt P78545 1-371); conditions: protein: recombinant; tags: N-terminal GST; dsDNA, one strand shown
# T11 sequence: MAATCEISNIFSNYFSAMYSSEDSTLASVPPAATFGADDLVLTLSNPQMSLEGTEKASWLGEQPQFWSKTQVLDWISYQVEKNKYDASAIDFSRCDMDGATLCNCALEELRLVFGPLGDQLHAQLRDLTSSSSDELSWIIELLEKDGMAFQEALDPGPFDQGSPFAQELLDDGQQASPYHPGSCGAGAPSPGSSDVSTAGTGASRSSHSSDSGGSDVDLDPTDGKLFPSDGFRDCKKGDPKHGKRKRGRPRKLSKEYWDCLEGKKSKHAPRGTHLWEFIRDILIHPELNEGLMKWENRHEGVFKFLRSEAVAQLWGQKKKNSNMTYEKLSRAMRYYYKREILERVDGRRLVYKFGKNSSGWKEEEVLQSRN
# Outline: as §1
# [18] = biological target: ETV1 (Homo sapiens, UniProt P50549 1-477); conditions: protein: recombinant; tags: N-terminal GST; dsDNA, one strand shown
# Chain of ETV1 (P50549 whole entry): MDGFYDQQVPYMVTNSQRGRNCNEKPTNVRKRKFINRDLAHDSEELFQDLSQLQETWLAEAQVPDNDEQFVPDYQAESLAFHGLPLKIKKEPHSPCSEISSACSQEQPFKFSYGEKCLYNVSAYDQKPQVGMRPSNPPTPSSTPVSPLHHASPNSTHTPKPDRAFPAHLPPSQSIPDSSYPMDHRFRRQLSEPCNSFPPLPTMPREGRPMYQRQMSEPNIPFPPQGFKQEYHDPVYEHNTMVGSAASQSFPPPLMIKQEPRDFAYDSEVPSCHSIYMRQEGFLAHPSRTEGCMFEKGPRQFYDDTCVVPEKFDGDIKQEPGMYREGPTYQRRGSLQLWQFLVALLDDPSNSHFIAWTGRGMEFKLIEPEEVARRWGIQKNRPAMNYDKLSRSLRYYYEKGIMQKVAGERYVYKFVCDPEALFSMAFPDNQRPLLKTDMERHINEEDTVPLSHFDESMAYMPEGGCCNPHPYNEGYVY
# Outline: as §1
sequence,measurement,setting,value
CCACTG,binding signal,[1],"1.16 fold enrichment (6-mer frequency, TF over GST control)"
same,binding signal,[2],"1.11 fold enrichment (6-mer frequency, TF over GST control)"
same,binding signal,[3],"1.25 fold enrichment (6-mer frequency, TF over GST control)"
same,binding signal,[4],"1.23 fold enrichment (6-mer frequency, TF over GST control)"
same,binding signal,[5],"1.28 fold enrichment (6-mer frequency, TF over GST control)"
same,binding signal,[6],"1.19 fold enrichment (6-mer frequency, TF over GST control)"
same,binding signal,[7],"1.16 fold enrichment (6-mer frequency, TF over GST control)"
same,binding signal,[8],"1.15 fold enrichment (6-mer frequency, TF over GST control)"
same,binding signal,[9],"1.2 fold enrichment (6-mer frequency, TF over GST control)"
same,binding signal,[10],"1.19 fold enrichment (6-mer frequency, TF over GST control)"
same,binding signal,[11],"1.15 fold enrichment (6-mer frequency, TF over GST control)"
same,binding signal,[12],"1.08 fold enrichment (6-mer frequency, TF over GST control)"
same,binding signal,[13],"1.34 fold enrichment (6-mer frequency, TF over GST control)"
same,binding signal,[14],"1.2 fold enrichment (6-mer frequency, TF over GST control)"
same,binding signal,[15],"1.18 fold enrichment (6-mer frequency, TF over GST control)"
same,binding signal,[16],"1.17 fold enrichment (6-mer frequency, TF over GST control)"
same,binding signal,[17],"1.04 fold enrichment (6-mer frequency, TF over GST control)"
same,binding signal,[18],"1.31 fold enrichment (6-mer frequency, TF over GST control)"
